Hits are enriched below; roughly 1.2% of the tested compounds scored in any of these assays.
BCLXL inh: inhibitors of human Bcl-xL, primary screen, biochemical, fluorescence polarization, HTS | AID 2129, 2009 | Bcl-2-like protein 1 (Homo sapiens), Q07817 | inhibition, % at 10.9 µM | GST-Bcl-xL / FITC-Bim BH3 peptide fluorescence polarization | hit rate 0.7% among 320,000;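 active = inhibition above the mean of all tested compounds plus 3 SD, cutoff set per campaign, cut at about 30% in these data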;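 also: inhibitors lower millipolarization by displacing the labeled peptide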
Target sequence (Q07817 whole entry, looked up): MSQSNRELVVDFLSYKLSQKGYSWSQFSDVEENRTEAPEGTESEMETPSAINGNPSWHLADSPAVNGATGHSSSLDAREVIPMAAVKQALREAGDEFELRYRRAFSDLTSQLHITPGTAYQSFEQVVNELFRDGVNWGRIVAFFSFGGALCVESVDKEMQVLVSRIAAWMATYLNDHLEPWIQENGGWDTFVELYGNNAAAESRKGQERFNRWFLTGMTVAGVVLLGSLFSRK
cardiac RTF act: cardiac RTF calcium sensitivity activators, primary screen, biochemical, IANBD-TnC fluorescence, EC20 calcium; Troponin I, cardiac muscle (Homo sapiens) + Troponin T, cardiac muscle (Homo sapiens) + …; IANBD-labeled TnC RTF fluorescence at EC20 calcium; 0% EC20 calcium, 100% full calcium; activation, % at 7.2 µM; hit rate 0.24% among 340,000; AID 493008, 2010;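 active = activation above the mean over all tested compounds plus 3 SD, cut at about 30% in these data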;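 also: rise in fluorescence read as greater calcium sensitivity of cardiac thin filaments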
RTF Ca sens inh: cardiac RTF calcium sensitivity inhibitors, primary screen, biochemical, IANBD-TnC fluorescence, EC70 calcium. AID 493244, 2011. hit rate 0.12% among 340,000. Troponin I, cardiac muscle (Homo sapiens) + Troponin T, cardiac muscle (Homo sapiens) + …. inhibition, % at 7.15 µM. IANBD-labeled cardiac RTF, Ca2+ fluorescence;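 active = inhibition above the mean inhibition of all tested compounds plus 3 SD, cut at about 17% in these data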;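 also: assay run at fixed EC70 calcium of 1.6 mM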
eLon inh: inhibitors of E. coli Lon protease, primary screen, biochemical, fluorescence polarization. purified E. coli Lon protease. hit rate 0.42% among 360,000. inhibition, % at 7.94 µM. AID 602123, 2011; in the data active = inhibition above about 13%, passing the limit was not always enough
GLD-1 RNA inh: GLD-1/TGE RNA complex disruptors, primary screen, biochemical, fluorescence polarization; hit rate 0.44% among 320,000; inhibition, % at 5.96 µM; Female germline-specific tumor suppressor gld-1 (Caenorhabditis elegans), Q17339; purified GLD-1 + fluorescein TGE RNA;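 active = percent inhibition above a per-plate cutoff, the plate mean of test compounds plus 3 SD, cut at about 30% in these data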
eLon confirm: E. coli Lon protease inhibitor retest, confirmation, biochemical, fluorescence polarization. AID 602230, 2012. hit rate 31% among 1,400. inhibition, % at 7.94 µM. shares compounds with eLon inh. purified E. coli Lon; in the data active = inhibition above about 16%
A number is an active result; - = inactive; . = no result given; + = active, no number.

SMILES | BCLXL inh | cardiac RTF act | RTF Ca sens inh | eLon inh | GLD-1 RNA inh | eLon confirm
C=CCn1c(COc2ccc(Cl)cc2)nnc1SCC(=O)NCC(=O)OCC | - | - | - | - | - | .
COCC(=O)Nc1ccc(S(=O)(=O)Nc2onc(C)c2C)cc1 | . | . | . | 62 | . | -
CC1=Nc2ccc(C)c3nc(C)cc(c23)N1c1ccc(C)cc1 | - | - | - | - | - | .
O=[N+]([O-])c1ccc(N2CCOCC2)c(S(=O)(=O)N2CCOCC2)c1 | - | - | - | - | - | .
CC(=O)Nc1sc(N/N=C/c2ccccc2)nc1-c1ccc(C)cc1 | - | - | - | - | - | .
Cc1nnc(N2C(=O)c3cccc4c([N+](=O)[O-])ccc(c34)C2=O)s1 | - | - | - | 15 | - | -
COC1=Nc2ccccc2N2CCN=C12 | . | . | . | - | . | .
Cc1cccc(N2C(=O)c3cccc4c(N(C)CCO)ccc(c34)C2=O)c1 | 183.4 | 330.6 | - | 175.1 | 175.6 | 144.3
Cc1onc(-c2c(Cl)cccc2Cl)c1C(=O)N=C(N)N1CCOCC1 | - | - | - | - | - | .
CC1CCCCN1C(=O)Cn1nnc(-c2cccnc2)n1 (stereo not given) | 85 | - | - | 26 | 74 | -
NC(=O)c1c(NC(=O)CSc2nnc(Cc3ccccc3)n2Cc2ccco2)sc2c1CCC2 | - | - | - | 22 | - | -
CCOC(=O)CC(=O)CSc1nc(CC)c(C)cc1C#N | - | - | - | - | - | .
CCSC1=N/C(=C\c2ccc(-c3ccccc3[N+](=O)[O-])o2)C(=O)S1 | 74 | - | - | 37 | 48 | -
CCC(CC)C(=O)NCc1ccc2c(c1)cc(C)n2C | - | - | - | - | - | .
c1ccc(C2(Cn3ccc4ccccc43)OCCO2)cc1 | - | - | - | 24.6 | - | -
CCCN(CCC)Cc1cc(=O)oc2cc(C)c(Cl)cc12 | . | . | . | - | . | .
Cc1c2ccccc2nc2c(F)c(NCCO)c(F)c(F)c12 | 157 | 42 | - | 50 | 83 | +
CC1CCN(C(=O)C(C)NCc2ccc(F)cc2)CC1 (stereo not given) | - | - | - | 36 | - | -
CCOC(=O)c1ccccc1N/C=C1\CCCC1=O | - | - | - | - | - | .
Cc1cc2cc(CNC(=O)c3ccc(S(=O)(=O)N4CCCC4)cc3)ccc2n1C | - | - | - | 23.4 | - | -
COc1cc(NC(=O)CSc2nc3c(c(=O)[nH]2)CCCC3)cc(OC)c1OC | - | - | - | 16 | - | -
Cc1oc(/N=C/c2ccc(O)cc2O)c(C#N)c1C | 64 | - | - | 14 | 53 | -
COc1cccc2c1C(=O)c1c(O)c3c(c(O)c1C2=O)CC(O)(C(C)=O)CC3OC1CC(O)C(O)C(C)O1 (stereo not given) | . | 222.8 | - | + | . | +
O=C1NC(=O)C2(N1)C(=O)c1cccc3cccc2c13 (stereo not given) | . | . | . | + | . | +
CC(OC(=O)Cn1cnc2c1c(=O)n(C)c(=O)n2C)C(=O)Nc1ccc(Cl)cc1 (stereo not given) | - | - | - | 26.5 | - | -
SMILES | BCLXL inh | cardiac RTF act | RTF Ca sens inh | eLon inh | GLD-1 RNA inh | eLon confirm
COC(=O)c1sccc1NC(=S)Nc1cc(OC)ccc1OC | - | - | - | - | - | .
O=C(N=Nc1c(O)[nH]c2ccc(Br)cc12)c1ccccc1-n1cccc1 | - | - | - | 23.9 | - | -
COc1ccc(N2C(=O)CS(=O)C(c3ccccc3)C2=O)cc1 (stereo not given) | - | - | - | 24 | - | 31
CC1(C)C(C(=O)O)N2C(=O)C(NC(=O)Cc3ccccc3)C2S1=O (stereo not given) | - | - | - | - | - | .
COc1ccc2c3c(cccc13)C(=O)CC2 | . | 715 | - | + | . | +
CCC(=O)N(CCc1ccc(OC)c(OC)c1)Cc1cc2ccc(C)cc2n2nnnc12 | - | - | - | 16 | - | -
CCn1nnc(C(=O)O)c1C(=O)O | - | - | - | 16 | - | -
CSCCC(NS(=O)(=O)c1cccc(C(F)(F)F)c1)C(=O)N1CCN(C(=O)c2ccco2)CC1 (stereo not given) | . | - | - | 52.5 | . | -
O=c1c(-c2ccc(Cl)cc2)c[nH]n1-c1ccccc1 | - | - | - | 18 | - | -
CCn1c(CSc2nnc(-c3ccncc3)n2CCOC)nc2cc(C(=O)O)ccc21 | - | - | - | - | - | .
O=C1CC(=O)CC(c2ccccc2Cl)C1 | - | - | - | 30 | - | -
CCOC(=O)C(/C(C)=N/NC(=O)C1CC1c1ccccc1)C(C)C (stereo not given) | - | - | - | - | - | .
C=CCN(c1nc(C)c(Br)c(OC)n1)S(=O)(=O)c1ccc(C)cc1 | - | - | - | 49 | - | -
COc1ccc(Cn2nc(-c3ccccc3)c(N3CCCCC3)cc2=O)cc1 | - | - | - | - | - | .
CC(C(=O)N(C)C1CCS(=O)(=O)C1)N1C(=O)/C(=C/c2ccco2)SC1=S (stereo not given) | - | - | - | - | - | .
O=C(Cc1c(Cl)cccc1Cl)Nc1ccc(S(=O)(=O)Nc2ncccn2)cc1 | - | - | - | 19 | - | -
CCc1ccccc1NC1=NCC(=O)N1Cc1ccc(OC)cc1 | - | - | - | - | - | .
Cc1ccc(S(=O)(=O)c2cc(Nc3ccccc3)ccc2O)cc1 | - | - | - | - | - | .
C(CCN1CCOCC1)CN1CCOCC1 | . | . | . | - | . | .
Cc1cccc(C(=O)Nc2cccc3cccnc23)c1 | . | - | - | - | . | .
N#Cc1cccc(NC(=O)CSc2sc3c(O)cc(=O)[nH]c3c2C#N)c1 | - | - | - | - | - | .
Cc1nc(NC(=O)c2cncc(Br)c2)ccc1Br | - | - | - | - | - | .
COc1ccc(CC2(CO)CCN(Cc3cccc4nccnc34)CC2)cc1 | - | - | - | - | - | .
Cn1c(=O)c(NC2CCCCC2)c2c3c(cccc31)C(=O)c1ccccc1-2 | . | 369 | - | 118 | . | -
CCO/C=C1\SC(=S)N(c2ccc(Cl)cc2)C1=O | - | - | - | - | - | .
Cc1ccc(NC(=S)N2CCN(CCN3C(=O)c4cccc5cccc(c45)C3=O)CC2)cc1 | - | - | - | - | - | .
